Reference: PubChem BioAssay (Tox21)
Where “and” joins values, the source holds several entries; their conditions need not be identical. Equal values may be shown once. Results filed as inconclusive are left out. A call without a number means that no potency is given here. Calls of active or inactive are those of the source. Unless noted, calls follow the shape of the dose curve; as a rule, active = well fitted curve in the direction sought with a large enough effect in the repeat runs; inconclusive = weak or mixed curves; inactive = no such curve, though single readings can be large; an effect the other way counts as inactive or inconclusive.

Legend:
[1] = qHTS assay to identify small molecule HDAC inhibitors (AID 1259364);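 also: wild-type HCT-116 cells with endogenous class I/II HDAC activity; top concentration of the series differs between compounds; nearly all actives have a fitted effect of over 45% in size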
How it was run: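 Read-out: luminescence of HDAC-Glo I/II reagent, 30 min RT, reflecting class I/II deacetylase activity in whole HCT-116 cells pre-exposed 2 h to DMSO-dissolved compounds.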

[2] = qHTS assay to identify small molecule HDAC inhibitors - cell viability counter screen (AID 1259365); also: series mostly up to about 92 µM; nearly all actives have a fitted effect of over 50% in size
How it was run: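 To flag cytotoxic hits, 1,500 wild-type HCT-116 cells per well, plated the day before, receive test compounds for 2hr at 37 C before CellTiter-Glo reagent and a luminescence read.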

[3] = qHTS assay to identify small molecule agonists of the sonic hedgehog signaling (Shh) pathway - cell viability counter screen (AID 1259366); also: nearly all actives have a fitted effect of over 50% in size
How it was run: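 Fluorescence from CellTiter-Fluor reports live cells in this counter screen. NIH/3T3-derived Gli1-Luc reporter cells receive test compounds for 24hr at 37C; reagent goes in at 23hr.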

[4] = qHTS assay to identify small molecule antagonists of the sonic hedgehog signaling (Shh) pathway - cell viability counter screen (AID 1259367); also: nearly all actives have a fitted effect of over 55% in size
How it was run: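 NIH/3T3-derived Gli1-Luc reporter cells (2,000 per well) rested 4 hr at 37 C, then received DMSO compounds plus conditioned medium. After 23 hr of treatment, CellTiter-Fluor was added for 1 hr at 37C and fluorescence read.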

[5] = qHTS assay to identify small molecule agonists of the sonic hedgehog signaling (Shh) pathway (AID 1259368; calls by dose curve;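 also: NIH/3T3-derived 3T3Gli1-Luc cells carrying a stable Gli1-driven firefly luciferase reporter; series mostly up to about 92 µM; nearly all actives have a fitted effect of over 15% in size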)
How it was run: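 A Gli1 transcriptional response element controlled firefly luciferase in 3T3Gli1-Luc cells. Compounds and a positive control were added 4 hr after plating, and cells were incubated a further 24 hr at 37 C before luminescence detection.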

[6] = qHTS assay to identify small molecule antagonists of the sonic hedgehog signaling (Shh) pathway (AID 1259369; calls by dose curve; also: nearly all actives have a fitted effect of over 45% in size; also: potency is read from the fitted curve at half-maximal effect)
How it was run: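 For antagonist detection, the reporter line received test compounds together with conditioned medium, incubated 24hr at 37 C, 5% CO2, then luminescence was recorded following 30min room-temperature luciferase reagent incubation.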

[7] = target: Estrogen receptor beta (Homo sapiens) (UniProt Q92731); assay: qHTS assay to identify small molecule agonists of the estrogen receptor beta (ER-beta) signaling pathway (AID 1259377; active = well fitted activation curve with a large enough effect in the signal ratio in the repeat runs, not every such curve was filed as active; the % refers to the signal ratio; also: potency is read from the fitted curve at half-maximal effect)
How it was run: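 Screening used GripTite ER-beta-UAS-bla cells held in 2% charcoal-stripped FBS medium. After overnight (16 hr) compound incubation at 37C, beta-lactamase activity was detected with a FRET substrate by fluorescence.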

[8] = target: Estrogen receptor beta (Homo sapiens) (UniProt Q92731); assay: qHTS assay to identify small molecule antagonists of the estrogen receptor beta (ER-beta) signaling pathway (AID 1259378; active = well fitted inhibition curve with a large enough effect in the signal ratio in the repeat runs, not every such curve was filed as active; the % refers to the signal ratio)
How it was run: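 ER-beta-UAS-bla HEK293T (GripTite) cells in 2% charcoal-stripped FBS medium were preincubated 6 hr at 37C, dosed with compound, then stimulated with 1 nM E2 (final) for 16 hr; beta-lactamase reporter read by B/G FRET fluorescence after 2 hr substrate loading.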

[9] = qHTS assay to identify small molecule agonists of the androgen receptor (AR) signaling pathway in the presence of an antagonist - cell viability counter screen (AID 1259379);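 also: MDA-kb2 human breast cancer cells carrying an MMTV luciferase reporter; series mostly up to about 92 µM; nearly all actives have a fitted effect of over 25% in size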
How it was run: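 Seed MDA-kb2 at 3,000 cells/well; incubate 5 hr, 37C, 0% CO2. Add nilutamide to 3.0uM final, then pin compounds at 15 concentrations. Incubate 16 hr. Add CellTiter-Fluor at 15 hr, read fluorescence after 1 hr.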

[10] = qHTS assay to identify small molecule agonists of the estrogen receptor beta (ER-beta) signaling pathway - cell viability counter screen (AID 1259380); also: nearly all actives have a fitted effect of over 30% in size
How it was run: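 CellTiter-Glo read, 30 min RT, same wells as bla assay; cells ER-beta-UAS-bla HEK293T; 16 hr compound, 37C; medium 2% charcoal-stripped FBS.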

[11] = qHTS assay to identify small molecule antagonists of the estrogen receptor beta (ER-beta) signaling pathway - cell viability counter screen (AID 1259382); also: series mostly up to about 92 µM; nearly all actives have a fitted effect of over 55% in size
How it was run: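 In this multiplexed counter screen, cells were seeded at 2,000 per well in medium with 2% charcoal-stripped FBS and incubated 6 hr before compound and 1nM final E2 were added. Sixteen hours later, ATP-based luminescence reported viability.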

[12] = target: Estrogen receptor (Homo sapiens) (UniProt P03372); assay: qHTS assay to identify small molecule agonists of the estrogen receptor alpha (ER-alpha) signaling pathway in the presence of an antagonist (AID 1259383; calls by dose curve; also: nearly all actives have a fitted effect of over 15% in size; also: potency is read from the fitted curve at half-maximal effect; as to activation: top concentration of the series differs between compounds)
How it was run: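 Stably transfected VM7Luc4E2 reporter cells, kept 5 days in charcoal-stripped serum, received ICI-182,780 at 10.0nM final before compound addition. Following 22hr incubation at 37C and 5% CO2, luciferase signal was read by luminescence.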

[13] = qHTS assay to identify small molecule agonists of the estrogen receptor alpha (ER-alpha) signaling pathway in the presence of an antagonist - cell viability counter screen (AID 1259386);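 also: series mostly up to about 92 µM; cells exposed to compounds for 22 h at 37 °C before the viability read; nearly all actives have a fitted effect of over 30% in size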
How it was run: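 Viability counter screen using VM7Luc4E2 (full-length ER-alpha, four ERE-luciferase). The cells were treated with compounds alongside ICI-182,780 10.0nM for 22hr, and live-cell protease fluorescence was quantified with CellTiter-Fluor.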

[14] = target: Progesterone receptor (Homo sapiens) (UniProt P06401); assay: qHTS assay to identify small molecule agonists of the progesterone receptor (PR) signaling pathway (AID 1346784; calls by dose curve; also: nearly all actives have a fitted effect of over 30% in size)
How it was run: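 Seed PR-UAS-bla HEK 293T cells (2% charcoal-stripped FBS), incubate 6 hr at 37C; add compounds in DMSO, 16 hr at 37C; add LiveBLAzer B/G substrate, 2 hr RT; read fluorescence intensity.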

[15] = target: Progesterone receptor (Homo sapiens) (UniProt P06401); assay: qHTS assay to identify small molecule antagonists of the progesterone receptor (PR) signaling pathway (AID 1346795; active = well fitted inhibition curve with a large enough effect in the signal ratio in the repeat runs, not every such curve was filed as active; the % refers to the signal ratio)
How it was run: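 Screening used a GripTite HEK293T line with PR-responsive UAS-beta-lactamase. Cells were challenged with compound in the presence of 1 nM R5020 final for 16 hr at 37C; B/G FRET substrate, 2 hr room temperature, fluorescence.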

[16] = qHTS assay to identify small molecule antagonists of the progesterone receptor (PR) signaling pathway - cell viability counter screen (AID 1346798); also: series mostly up to about 92 µM; nearly all actives have a fitted effect of over 50% in size
How it was run: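 Measures cytotoxicity in parallel with the PR antagonist reporter read: HEK293T PR-UAS-bla cells get compound and R5020 for 16 hr, and remaining viable cells are quantified by CellTiter-Glo luminescence.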

[17] = qHTS assay to identify small molecule agonists or antagonists of the thyroid stimulating hormone receptor (TSHR) signaling pathway - wild type cell line counter screen (AID 1259384; calls by dose curve)
How it was run: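 Wild-type HEK293 cells were plated 18 h at 37 C/5% CO2, pin-dosed with compound plus Ro20-1724 medium, held 30 min at room temperature, then given cAMP-d2 and anti-cAMP-cryptate; fluorescence was read after 1 h. Fifteen concentrations, triplicate.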

[18] = target: Thyrotropin receptor (Homo sapiens) (UniProt P16473); assay: qHTS assay to identify small molecule antagonists of the thyroid stimulating hormone receptor (TSHR) signaling pathway (AID 1259385; calls by dose curve; also: nearly all actives have a fitted effect of over 20% in size)
How it was run: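 TSHR-HEK293 cells were plated and held 18 h at 37C/5% CO2, then given compound plus Ro20-1724 and stimulated with TSH at 1.5 ng/mL final. After 30 min at room temperature, cAMP was detected with cAMP-d2/anti-cAMP-cryptate (1 h) by fluorescence.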

[19] = target: Androgen receptor (Homo sapiens) (UniProt P10275); assay: qHTS assay to identify small molecule agonists of the androgen receptor (AR) signaling pathway in the presence of an antagonist (AID 1259381; calls by dose curve; also: nearly all actives have a fitted effect of over 15% in size)
How it was run: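 Test compounds at 15 concentrations were incubated for 16hr with MDA-kb2 reporter cells in presence of 3.0uM nilutamide (final). Signal: ONE-Glo luciferase luminescence.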

Sequence of Thyrotropin receptor (Homo sapiens) (P16473 whole entry, looked up): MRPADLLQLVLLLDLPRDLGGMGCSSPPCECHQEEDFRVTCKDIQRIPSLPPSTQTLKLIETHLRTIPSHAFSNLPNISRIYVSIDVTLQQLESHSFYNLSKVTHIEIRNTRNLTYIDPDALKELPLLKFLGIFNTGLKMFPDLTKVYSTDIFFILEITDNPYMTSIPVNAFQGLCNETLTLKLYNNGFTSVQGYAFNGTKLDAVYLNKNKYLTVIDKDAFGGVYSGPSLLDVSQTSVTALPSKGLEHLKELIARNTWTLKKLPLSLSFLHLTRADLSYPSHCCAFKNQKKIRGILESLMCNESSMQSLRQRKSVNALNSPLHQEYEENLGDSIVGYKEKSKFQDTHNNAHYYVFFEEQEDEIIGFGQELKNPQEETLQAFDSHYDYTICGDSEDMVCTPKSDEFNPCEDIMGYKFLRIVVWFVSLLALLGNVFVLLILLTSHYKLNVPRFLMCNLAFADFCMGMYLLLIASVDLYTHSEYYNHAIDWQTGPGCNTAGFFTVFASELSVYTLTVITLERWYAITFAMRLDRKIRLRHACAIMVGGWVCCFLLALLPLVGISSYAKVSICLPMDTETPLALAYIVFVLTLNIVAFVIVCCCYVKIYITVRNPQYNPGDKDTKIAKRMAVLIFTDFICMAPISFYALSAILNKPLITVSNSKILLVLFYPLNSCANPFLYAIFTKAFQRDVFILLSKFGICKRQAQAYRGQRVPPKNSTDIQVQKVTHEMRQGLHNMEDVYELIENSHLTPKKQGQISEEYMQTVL
Sequence of Progesterone receptor (Homo sapiens) (P06401 whole entry, looked up): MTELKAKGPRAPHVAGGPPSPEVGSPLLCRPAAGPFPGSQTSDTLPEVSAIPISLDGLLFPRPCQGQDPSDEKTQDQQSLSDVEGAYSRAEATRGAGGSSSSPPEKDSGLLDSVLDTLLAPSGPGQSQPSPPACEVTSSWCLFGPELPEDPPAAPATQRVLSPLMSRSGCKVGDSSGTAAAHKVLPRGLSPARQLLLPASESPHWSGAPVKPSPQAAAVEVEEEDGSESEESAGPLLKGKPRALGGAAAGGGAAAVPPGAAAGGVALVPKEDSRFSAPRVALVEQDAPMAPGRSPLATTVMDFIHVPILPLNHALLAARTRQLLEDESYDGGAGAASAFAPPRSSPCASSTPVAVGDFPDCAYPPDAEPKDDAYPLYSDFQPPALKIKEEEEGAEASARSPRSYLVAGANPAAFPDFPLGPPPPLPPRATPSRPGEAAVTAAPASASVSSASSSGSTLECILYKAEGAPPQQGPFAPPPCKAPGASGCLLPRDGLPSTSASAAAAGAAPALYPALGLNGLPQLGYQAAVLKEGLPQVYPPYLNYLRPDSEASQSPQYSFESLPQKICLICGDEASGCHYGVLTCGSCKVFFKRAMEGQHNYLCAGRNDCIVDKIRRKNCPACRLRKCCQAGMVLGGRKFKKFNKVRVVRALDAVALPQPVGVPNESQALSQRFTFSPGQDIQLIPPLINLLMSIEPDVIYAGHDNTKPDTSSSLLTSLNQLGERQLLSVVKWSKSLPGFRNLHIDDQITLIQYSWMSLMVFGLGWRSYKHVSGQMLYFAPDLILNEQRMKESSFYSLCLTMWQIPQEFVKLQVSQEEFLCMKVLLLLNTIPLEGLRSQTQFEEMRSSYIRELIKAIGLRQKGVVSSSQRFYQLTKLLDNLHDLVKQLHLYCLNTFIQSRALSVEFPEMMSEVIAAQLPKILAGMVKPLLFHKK
Sequence of Estrogen receptor beta (Homo sapiens) (Q92731 whole entry, looked up): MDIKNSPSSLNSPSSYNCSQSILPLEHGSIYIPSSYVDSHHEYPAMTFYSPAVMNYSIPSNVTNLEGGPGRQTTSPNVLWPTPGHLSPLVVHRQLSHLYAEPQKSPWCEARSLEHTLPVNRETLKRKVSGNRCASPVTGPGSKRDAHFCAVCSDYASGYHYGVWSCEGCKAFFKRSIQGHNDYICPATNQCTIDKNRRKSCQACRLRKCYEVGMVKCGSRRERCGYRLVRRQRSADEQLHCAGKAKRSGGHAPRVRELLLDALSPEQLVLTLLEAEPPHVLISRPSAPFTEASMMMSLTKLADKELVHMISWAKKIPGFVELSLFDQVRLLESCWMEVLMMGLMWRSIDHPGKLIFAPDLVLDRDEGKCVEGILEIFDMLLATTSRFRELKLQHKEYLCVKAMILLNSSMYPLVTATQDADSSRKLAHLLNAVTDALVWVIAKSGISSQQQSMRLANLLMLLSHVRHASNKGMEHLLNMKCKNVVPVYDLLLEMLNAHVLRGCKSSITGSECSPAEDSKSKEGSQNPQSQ
Sequence of Estrogen receptor (Homo sapiens) (P03372 whole entry, looked up): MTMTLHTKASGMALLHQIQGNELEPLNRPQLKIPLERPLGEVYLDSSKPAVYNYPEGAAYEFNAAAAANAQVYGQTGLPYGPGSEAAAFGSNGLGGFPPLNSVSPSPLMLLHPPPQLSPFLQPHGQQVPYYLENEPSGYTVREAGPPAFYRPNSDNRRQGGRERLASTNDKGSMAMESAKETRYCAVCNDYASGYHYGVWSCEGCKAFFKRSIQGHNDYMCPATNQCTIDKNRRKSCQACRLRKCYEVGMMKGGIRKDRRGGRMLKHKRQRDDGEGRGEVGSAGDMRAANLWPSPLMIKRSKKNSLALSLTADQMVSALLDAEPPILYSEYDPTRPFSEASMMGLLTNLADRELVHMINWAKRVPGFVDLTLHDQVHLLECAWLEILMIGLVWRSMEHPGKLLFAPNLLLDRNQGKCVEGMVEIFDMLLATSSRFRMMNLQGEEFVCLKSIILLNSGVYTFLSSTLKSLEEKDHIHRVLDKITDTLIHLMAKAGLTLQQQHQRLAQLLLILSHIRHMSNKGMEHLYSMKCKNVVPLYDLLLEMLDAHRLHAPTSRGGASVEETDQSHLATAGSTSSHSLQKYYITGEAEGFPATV
Sequence of Androgen receptor (Homo sapiens) (P10275 whole entry, looked up): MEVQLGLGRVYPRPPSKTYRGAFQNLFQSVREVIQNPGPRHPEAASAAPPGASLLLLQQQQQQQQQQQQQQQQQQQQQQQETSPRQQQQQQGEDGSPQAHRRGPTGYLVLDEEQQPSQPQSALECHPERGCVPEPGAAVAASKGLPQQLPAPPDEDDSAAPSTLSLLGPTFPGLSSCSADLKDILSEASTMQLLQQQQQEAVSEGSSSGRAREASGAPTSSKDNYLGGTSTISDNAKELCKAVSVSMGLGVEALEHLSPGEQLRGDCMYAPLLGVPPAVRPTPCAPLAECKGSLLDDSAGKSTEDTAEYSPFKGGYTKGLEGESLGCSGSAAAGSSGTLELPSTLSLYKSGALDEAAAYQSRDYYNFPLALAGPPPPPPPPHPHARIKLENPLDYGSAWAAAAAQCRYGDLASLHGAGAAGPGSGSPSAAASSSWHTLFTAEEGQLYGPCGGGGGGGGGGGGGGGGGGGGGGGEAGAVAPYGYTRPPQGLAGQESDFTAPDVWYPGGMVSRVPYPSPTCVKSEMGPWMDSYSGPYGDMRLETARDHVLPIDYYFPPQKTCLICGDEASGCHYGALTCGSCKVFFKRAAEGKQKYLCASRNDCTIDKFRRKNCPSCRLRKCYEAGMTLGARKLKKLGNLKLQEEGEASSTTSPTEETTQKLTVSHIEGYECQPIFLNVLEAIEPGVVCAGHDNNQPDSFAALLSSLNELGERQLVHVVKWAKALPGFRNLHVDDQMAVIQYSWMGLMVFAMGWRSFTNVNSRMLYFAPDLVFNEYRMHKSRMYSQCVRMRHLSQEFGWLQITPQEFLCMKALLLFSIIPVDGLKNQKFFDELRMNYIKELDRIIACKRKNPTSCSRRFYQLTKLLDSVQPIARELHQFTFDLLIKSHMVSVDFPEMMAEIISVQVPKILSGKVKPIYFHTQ

Row | Compound | Potency [1] | outcome [2] | Potency [3] | Potency [4] | outcome [5] | Potency [6] | Potency [7] | outcome [8] | outcome [9] | Potency [10] | Potency [11] | Potency [12] | outcome [13] | outcome [14] | Potency [15] | Potency [16] | outcome [17] | Potency [18] | outcome [19]
1 | O=S(=O)(c1ccc(O)cc1)c1ccc(O)cc1 | inactive | inactive | inactive | inactive | inactive | 34.4 µM (active) | 4.35 µM (active) and 4.33 µM (active) | inactive | inactive | inactive | inactive | 54.5 µM (active) | inactive | inactive | inactive | inactive |  |  | 
2 | ClCc1cccnc1 | inactive | inactive | inactive | inactive | inactive | inactive |  |  | inactive | inactive | inactive | inactive | inactive | inactive | inactive | inactive | inactive | inactive | 
3 | Cc1[nH]c(=O)n(C(C)(C)C)c(=O)c1Cl | inactive | inactive | inactive | inactive | inactive | inactive |  |  | inactive | inactive | inactive | inactive | inactive | inactive | inactive |  |  | inactive | inactive
4 | CCOP(=S)(OCC)SCCSCC | inactive | inactive | inactive | inactive | inactive | inactive | inactive | inactive | inactive | inactive | inactive |  | inactive | inactive | inactive | inactive | inactive | inactive | 
5 | c1ccc2c(c1)oc1ccccc12 | inactive | inactive | inactive | inactive | inactive | inactive | inactive | inactive | inactive | inactive | inactive |  | inactive | inactive | inactive | inactive | inactive | inactive | 
6 | CCC[CH2][Sn]([Cl])([Cl])[Cl] | inactive | inactive | inactive | inactive | inactive | inactive |  |  | inactive | inactive | inactive | inactive | inactive | inactive | inactive |  | inactive | inactive | 
7 | C=CC(N)=O | inactive | inactive | inactive | inactive | inactive | inactive |  |  | inactive | inactive | inactive | inactive | inactive |  |  | inactive |  | inactive | 
8 | O=C1CCCN1 | inactive | inactive | inactive | inactive | inactive | inactive |  |  | inactive | inactive | inactive | inactive | inactive | inactive | inactive | inactive | inactive | inactive | 
9 | CCOP(OCC)OCC | inactive | inactive | inactive | inactive | inactive | inactive |  |  | inactive | inactive | inactive | inactive | inactive | inactive | inactive |  |  |  | 
